Screening data (PubChem)
An excerpt weighted towards active compounds, which were near 1.7% of everything screened.
Giardia killer = kills Giardia lamblia; activity change, % at 7.66 µM, hits read low; hit rate 0.15% among 340,000; Giardia lamblia trophozoite viability; AID 540267; in the data active = activity change below about -80%; inconclusive = between about -30% and that limit;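 also: parasites exposed to compound for two days anaerobically before the ATP read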
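Giardia trophozoites, 100 cells per well, were exposed to compounds for 48 hrs at 37 deg C under anaerobic conditions; viability was then read as ATP content by bioluminescence after 15-30 min at room temperature.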
hERG WT inh = blocks the wildtype human KCNH2 potassium channel. Q12809. U2OS, BacMam KCNH2, thallium flux FluxOr; stronger effect = lower value. activity change, % at 1.84 µM. hit rate 0.37% among 340,000;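 active = maximum activity change below -70%; inconclusive = maximum activity change between -70% and -50%; inactive = maximum activity change above -50%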
Target sequence (Q12809 whole entry, looked up): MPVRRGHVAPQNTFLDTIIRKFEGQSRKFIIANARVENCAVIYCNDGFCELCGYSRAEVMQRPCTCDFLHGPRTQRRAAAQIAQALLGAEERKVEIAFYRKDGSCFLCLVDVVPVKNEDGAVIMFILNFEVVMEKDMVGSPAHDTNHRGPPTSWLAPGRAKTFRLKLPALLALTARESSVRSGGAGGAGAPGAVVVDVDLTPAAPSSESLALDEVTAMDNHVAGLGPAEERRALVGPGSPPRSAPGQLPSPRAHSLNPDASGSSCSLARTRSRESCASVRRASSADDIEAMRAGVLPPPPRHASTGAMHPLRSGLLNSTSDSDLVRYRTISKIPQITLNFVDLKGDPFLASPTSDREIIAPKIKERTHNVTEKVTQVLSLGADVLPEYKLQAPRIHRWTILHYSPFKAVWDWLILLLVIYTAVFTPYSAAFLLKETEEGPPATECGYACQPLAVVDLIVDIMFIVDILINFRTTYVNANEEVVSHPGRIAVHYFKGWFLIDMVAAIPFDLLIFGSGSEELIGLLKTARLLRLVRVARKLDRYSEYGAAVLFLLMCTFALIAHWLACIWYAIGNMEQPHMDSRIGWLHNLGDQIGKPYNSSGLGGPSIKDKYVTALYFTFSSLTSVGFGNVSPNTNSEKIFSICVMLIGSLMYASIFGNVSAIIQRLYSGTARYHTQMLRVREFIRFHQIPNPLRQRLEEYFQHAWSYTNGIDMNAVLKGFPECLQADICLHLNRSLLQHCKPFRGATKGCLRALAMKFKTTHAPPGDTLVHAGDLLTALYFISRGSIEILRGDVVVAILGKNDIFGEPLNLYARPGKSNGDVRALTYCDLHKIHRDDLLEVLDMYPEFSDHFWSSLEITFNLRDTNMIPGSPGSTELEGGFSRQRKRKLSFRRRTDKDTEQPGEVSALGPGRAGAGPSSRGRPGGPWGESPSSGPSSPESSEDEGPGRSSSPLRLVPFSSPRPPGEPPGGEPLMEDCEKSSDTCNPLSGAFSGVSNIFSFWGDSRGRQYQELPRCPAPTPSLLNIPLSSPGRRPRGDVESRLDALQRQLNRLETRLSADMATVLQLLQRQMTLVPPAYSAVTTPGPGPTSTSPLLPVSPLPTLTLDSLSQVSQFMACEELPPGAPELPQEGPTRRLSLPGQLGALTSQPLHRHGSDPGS
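U2OS cells transduced with wild-type KCNH2 virus are loaded with FluxOr dye for 45 min, and thallium flux is measured in kinetic reads before and after stimulation buffer. Rate constants are normalized to DMSO controls.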
Coupling enz = coupling enzyme interference in Giardia aldolase counter-screen. coupling enzyme system counterscreen, AmpLite Red fluorescence. activity change, negative = inhibition, % at 58.2 µM, hits read low. hit rate 0.67% among 290,000. AID 2472; in the data active = activity change below about -30%
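Coupling enzymes only (glyceraldehyde-3-phosphate) + compound, at 57.5 uM final, 10 min RT; add substrate/coupling/AmpLite Red mix, 20 min RT; fluorescence ex 525/em 598 nm. Actives flag coupling-system interference.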
KCNH2 3.1 block = blocks the human KCNH2 3.1 channel isoform. AID 720553. hit rate 0.95% among 340,000. activity change, % (tested at about 1.8 µM). U2OS KCNH2 3.1, thallium flux FluxOr; stronger effect = lower value;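 active = maximum activity change below -70%; inconclusive = maximum activity change from -70% to -50%; inactive = maximum activity change above -50%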;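 also: thallium influx rate constant from kinetic fluorescence after stimulation buffer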
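Thallium flux via FluxOr fluorescence (Red40 quencher, 45 min loading) in U2OS cells virally expressing the KCNH2 3.1 isoform (1.77 x 10^8 /mL virus, overnight at 37 C). Rate constants from 2-min kinetic reads post-stimulation, normalised to positive and negative controls.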
USP1-UAF1 inh = inhibitors of human USP1/UAF1 deubiquitinase; O94782; hit rate 0.23% among 390,000; Potency, µM (series often up to 57.1 µM), inactives show at the top dose activity change, negative = inhibition, hits mostly inhibitors; recombinant USP1/UAF1, Ub-Rhodamine cleavage fluorescence; active = well fitted inhibition curve with a large enough effect; inconclusive = small, poorly fitted or top-dose-only effect; inactive = no such curve, though single readings can be large or run the other way; also: potency is read from the fitted curve at half-maximal effect; nearly all actives have a fitted effect of over 60% in size
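USP1/UAF1 complex (1 nM) preincubated 15 min at room temperature with compound, then Ub-Rho substrate (150 nM final) added. Kinetic fluorescence at 480/540 nm over 6 reads at 60 s intervals; 50 mM HEPES pH 7.8, 0.5 mM EDTA, 0.1 mg/ml BSA, 1 mM TCEP, 0.01% Tween-20.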
* marks the source's active call; other numbers are inactive results; ? = inconclusive; . = no result shown; ! = a repeat was not active. % is scaled to controls: 0 for no effect and ±100 for the full control effect.

SMILES	Giardia killer	hERG WT inh	Coupling enz	KCNH2 3.1 block	USP1-UAF1 inh
O=c1[nH]c(Nc2ccccc2)cc2cc(Br)ccc12	-17.1	-0.5	.	18.3	1.12µM*
OC(CNCCC(c1ccccc1)c1ccccc1)COc1ccccc1 (configuration not stated)	-7.2	-11.1	-0.9	-97.5*	-21.2%
Cc1ccc(C)c(N=Cc2cc3c(cc2[N+](=O)[O-])OCO3)c1	-1.3	-1.9	-40.1*	0.7	-19.6%
CCNc1cccc2c1C(=O)N(C)C2=O	-8.8	-7.5	-0.7	-6.8	15.8µM*
Cc1ccc(NC(=O)Cn2c(=O)n(CCC(=O)N3CCc4ccccc4C3)c(=O)c3ccccc32)cc1	.	.	.	.	-13.6%
Cc1c(C(=O)N2CCN(c3ccc([N+](=O)[O-])cc3)CC2)oc2ccccc12	-7.4	-18.3	.	-73.2*	-24.9%
O=C(NC1(O)C(=O)c2ccccc2C1=O)c1ccccc1	6.8	2.4	-25.1	-4.4	17.8µM*
CCOC(=O)c1ccc(NCn2c(=O)oc3ccccc32)cc1	-6.2	-12.3	-0.1	-0.4	25.1µM*
C[C@](N)(Cc1ccc(O)c(O)c1)C(=O)O	-4.7	5.0	-57.6*!	7.3	-12.6%
CCOc1ccc(N=C2NC(=O)S/C2=C\c2ccc(N(C)C)cc2)cc1	-2.9	-5.4	-2.0	-6.5	28.2µM*
O=C(OCc1cn([C@H]2CN(C(=O)C3CCCCC3)[C@@H](c3ccccc3)C[C@@H]2O)nn1)c1ccccc1	.	-2.5	.	2.2	-10.9%
CCC(C)CCCCC(=O)N[C@@H](CCN)C(=O)N[C@H](C(=O)N[C@@H](CCN)C(=O)N[C@H]1CCNC(=O)C([C@@H](C)O)NC(=O)[C@@H](CCN)NC(=O)[C@H](CCN)NC(=O)[C@H](CC(C)C)NC(=O)[C@@H](CC(C)C)NC(=O)[C@H](CCN)NC1=O)[C@@H](C)O (some centres not stated)	.	.	-0.4	.	.
N#Cc1cnc(=S)n(-c2cc(C(F)(F)F)cc(C(F)(F)F)c2)c1N	.	-4.3	.	0.2	-26.4%
CCN1CCN(CCOCCOc2ccccc2-c2ccccc2)CC1	.	.	0.1	.	.
Cc1c(C(=O)O)oc2c1/C(=N\O)CCC2	3.1	21.7	2.7	-23.4	-7.6%
Cc1ccc(N2C(=O)c3cccc4c([N+](=O)[O-])ccc(c34)C2=O)c2cccnc12	?	-28.5	0.3	-98.2*	-6.4%
CCC/C=C/c1ccc(CN2C(C)C(=O)N(Cc3cn(CCC4OCCO4)nn3)CCS2(=O)=O)cc1 (configuration not stated)	.	-2.2	.	8.3	-4.2%
N#Cc1nc(-c2ccccc2Cl)oc1NCC1CCCO1 (configuration not stated)	-11.3	-14.0	-0.6	-72.4*	-17.0%
CCc1nn2c(=O)cc(COC(=O)C3CCCCC3)nc2s1	.	.	.	.	-10.5%
Clc1ccc(-c2csc(=Nc3cccnc3)n2CCCn2ccnc2)cc1Cl	-2.3	16.0	3.7	?	-1.1%
N#CC1(Cc2ccccc2)c2ccccc2C=CN1C(=O)c1ccccc1 (configuration not stated)	8.1	5.0	2.6	5.7	-18.0%
COc1ccc(-c2nc3ccccc3n2Cc2ccc(C)cc2)cc1	0.4	-122.2*	-4.8	.	-15.5%
CCN(C(=O)CSc1nc2ccccc2nc1Cc1cccc(OC)c1)c1cccc(C)c1	.	.	.	.	-9.4%
O=C(NC1(O)C(=O)c2ccccc2C1=O)c1c(Cl)cccc1Cl	33.6	0.2	-16.9	17.2	28.2µM*
CCN(CC)CCNC(=O)C(=O)NCC(c1cccnc1)N1CCN(c2ccccc2)CC1 (configuration not stated)	.	.	.	.	6.7%
SMILES	Giardia killer	hERG WT inh	Coupling enz	KCNH2 3.1 block	USP1-UAF1 inh
COc1ccc(Cl)cc1NC(=O)c1cn(C2CCCC2)c(=O)c2c1c1ccccc1n2C	.	.	.	.	-25.0%
OCC1(CCOc2ccccc2)CCN(Cc2ccc(OC(F)F)cc2)CC1	-4.5	-131.0*	-0.5	-110.8*	-0.5%
CC(C)CC(=O)Nc1ccc(-c2cn3ccsc3n2)cc1	13.8	7.0	-0.9	-12.6	-17.3%
O=C(CSc1nnc2scc(-c3ccc(Cl)cc3)n12)Nc1ccc(F)cc1	.	.	.	.	-15.4%
COc1ccc(C(=O)N/C(=C\c2ccc(Cl)cc2)C(=O)NCc2ccncc2)cc1	.	10.0	.	?	0.3%
COc1ccc(-c2ccc(NC(=O)c3ccco3)cc2)nn1	-93.1*	-0.9	.	1.1	-1.0%
Cn1c2c(c3cnc4cc(Cl)ccc4c31)CN(Cc1ccc(Cl)cc1)CC2	10.5	.	.	.	.
Cc1ccc(/C=C/c2nc3ccccc3c(=O)[nH]2)cc1	-89.7*	-6.8	0.7	-5.1	-9.3%
CN=c1scc(-c2cccs2)n1/N=C/c1ccc(O)c(O)c1O	-92.5*	3.9	-16.1	.	-19.9%
